Screening data deposited in PubChem by several laboratories.
Yeast superoxide: lowers age-related superoxide in aged yeast cells; S. cerevisiae aged cells, superoxide DHE fluorescence; hits give low values; superoxide response (% of plate mean), % at 10 µM; 330,000 tested, 0.18% active; AID 2690;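 active = superoxide response under a set limit, about three screen SD below normal, cut at about 65% in these data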;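 also: yeast aged for seven days with compound at 30 °C before DHE staining; 100% = average MFI of all compound-treated wells on the plate with controls excluded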
PLCb3 inh: inhibitors of human phospholipase C beta3. inhibition, % at 12.2 µM. Q01970. AID 720704. 370,000 tested, 0.18% active. Purified PLC-beta3, fluorogenic substrate, fluorescence; in the data active = inhibition above about 11%;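 also: 0% = median of compound wells on plate and 100% = full blocker control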
sPLA2-III inh: Blocks human group III sPLA2 activity. Q9NZ20. QFRET BODIPY PC-A2 liposome hydrolysis, fluorescence. inhibition, % at 12.2 µM. 370,000 tested, 0.56% active. AID 743126;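 active = inhibition above mean plus 3 SD of compounds lying within the high and low control bounds, cut at about 19% in these data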;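 also: 0% = median of test compound wells and 100% = no enzyme DMSO wells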
HIF activator: HIF pathway transcriptional activation. 300,000 tested, 0.32% active. activation, % at 7.5 µM (by protocol). U2OS HRE-luciferase reporter, luminescence; normalized: DMSO 0%, desferrioxamine 100%. AID 1910;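 active = mean activation of at least 10% of the iron chelator positive control signal, with at least half of replicates also reaching 10%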
PLCg1 inh: blocks human PLC-gamma1 enzyme activity. P19174. purified PLC-gamma1, fluorogenic substrate, fluorescence. inhibition, % at 12.2 µM. 370,000 tested, 0.84% active. AID 720700
AHR act: activates the human aryl hydrocarbon receptor | P35869 | AID 2796 | AHR-responsive luciferase reporter cells, luminescence | activation, % at 5 µM | 320,000 tested, 2.5% active; in the data active = activation above about 47%;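 also: 0% = vehicle wells and 100% = reference agonist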
Target sequence (P35869 whole entry, looked up): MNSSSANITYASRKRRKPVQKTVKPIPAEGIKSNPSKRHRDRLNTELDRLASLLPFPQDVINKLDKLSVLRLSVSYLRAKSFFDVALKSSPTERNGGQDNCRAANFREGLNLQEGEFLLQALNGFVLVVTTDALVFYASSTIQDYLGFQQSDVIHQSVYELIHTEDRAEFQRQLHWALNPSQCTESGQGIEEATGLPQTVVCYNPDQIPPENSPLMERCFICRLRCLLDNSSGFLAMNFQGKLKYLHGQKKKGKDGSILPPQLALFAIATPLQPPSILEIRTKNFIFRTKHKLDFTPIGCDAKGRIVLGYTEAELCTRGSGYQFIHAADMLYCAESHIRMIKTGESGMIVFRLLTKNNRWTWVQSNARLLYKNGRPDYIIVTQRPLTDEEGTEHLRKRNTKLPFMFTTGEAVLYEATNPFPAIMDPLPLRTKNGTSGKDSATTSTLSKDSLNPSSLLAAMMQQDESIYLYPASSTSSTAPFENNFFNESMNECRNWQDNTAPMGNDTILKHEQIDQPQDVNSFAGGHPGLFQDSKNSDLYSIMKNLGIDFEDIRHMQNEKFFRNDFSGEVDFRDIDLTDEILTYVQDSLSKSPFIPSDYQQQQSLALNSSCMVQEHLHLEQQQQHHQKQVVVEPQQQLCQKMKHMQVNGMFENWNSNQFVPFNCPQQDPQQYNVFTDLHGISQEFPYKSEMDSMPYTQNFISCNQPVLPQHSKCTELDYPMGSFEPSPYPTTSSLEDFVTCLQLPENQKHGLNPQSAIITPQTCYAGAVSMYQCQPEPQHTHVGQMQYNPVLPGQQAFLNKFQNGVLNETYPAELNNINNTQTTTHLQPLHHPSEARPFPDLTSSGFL
PLCg1 ctr: inhibits human PLC-gamma1 in PLC-beta3 counter-screen; inhibition, % at 12.3 µM; AID 743258; shares compounds with PLCg1 inh; 3,300 tested, 3.1% active; purified PLC-gamma1, fluorogenic substrate, fluorescence
PLCbeta3 conf: confirmation of human PLC-beta3 inhibitors; 3,300 tested, 1% active; purified PLC-beta3, fluorogenic substrate fluorescence; shares compounds with PLCg1 inh; inhibition, % at 12.3 µM; in the data active = inhibition above about 11%
Starred values were filed as active, the others as inactive; i = inactive; x = no result shown. Hits are enriched below; roughly 3.9% of the tested compounds scored in any of these assays. Rule as the data show it, unless noted: active = inhibition above about 9.5%; inactive = the rest.

SMILES | Yeast superoxide | PLCb3 inh | sPLA2-III inh | HIF activator | PLCg1 inh | AHR act | PLCg1 ctr | PLCbeta3 conf
O=C1CN(C(=O)c2ccccc2F)C(c2ccccc2)c2cc(Cl)ccc2N1 (stereo not given) | 110.6 | -4.8 | -0.8 | 0.1 | 10.1* | 15.8 | -3.7 | 0.1
NS(=O)(=O)c1ccc(N/N=C/c2ccc[nH]2)c([N+](=O)[O-])c1 | 94.2 | 3.0 | 17.6 | -0.3 | 11.6* | -4.8 | 2.2 | 7.3
CCOc1ccc(CCNC(=O)C2CCCN(S(=O)(=O)N3CCCCC3)C2)cc1OCC (stereo not given) | x | 2.0 | -0.1 | x | 0.4 | x | x | x
CC1=CCC2COC(c3ccc[n+](Cc4ccccc4)c3)C1C2 (stereo not given) | 90.6 | -1.0 | 1.6 | 0.2 | 2.6 | 0.7 | x | x
O=C(CN1C(=O)NC(c2ccccc2)(c2ccccc2)C1=O)NCc1ccccc1 | 87.2 | -1.9 | -4.7 | x | 2.3 | -0.3 | x | x
Cc1csc(=O)n1CCC(=O)OCC(=O)NNC(=O)c1ccccc1 | 99.3 | -6.8 | -0.4 | 0.8 | -0.5 | -3.6 | x | x
CC(N)(C(=O)O)c1cccc(OCc2cccc(Cl)c2)c1 (stereo not given) | 98.7 | 4.4 | 2.0 | 1.1 | 10.7* | 0.3 | -3.2 | -4.8
O=S(=O)(c1cccnc1)N1CCCC(Nc2ccc(F)c(F)c2)C1 (stereo not given) | x | -0.4 | 7.2 | x | 2.7 | x | x | x
COc1cccc(-n2cnc3scc(-c4cccs4)c3c2=O)c1 | 100.1 | -14.1 | -8.3 | 0.0 | -8.6 | 28.7 | x | x
CN1CCN(c2ccc(S(=O)(=O)N3CCOCC3)cc2NC(=O)COc2ccc(C#N)cc2)CC1 | x | -12.3 | -9.8 | x | -7.3 | x | x | x
COc1ccc(OC)c(S(=O)(=O)N(CCc2ccc(OC)c(OC)c2)Cc2cccs2)c1 | x | 2.9 | -3.7 | x | 2.5 | x | x | x
C=COc1ccc(N2C(=O)c3ccccc3OC2C)cc1 (stereo not given) | 101.7 | -1.2 | 2.2 | -1.3 | 13.8* | 1.0 | -3.4 | -1.1
COc1ccc(C2=NOC(Cn3nc(-c4ccccc4)cc3C(=O)NCc3cccc(Br)c3)C2)cc1 (stereo not given) | 114.4 | 15.6* | 7.5 | x | -20.9 | -0.2 | -1.9 | -1.0
COC(=O)[C@]12C[C@H](CC(=O)NCc3cccs3)C(=O)N(CCC3=CCCCC3)C1=C[C@H](C1CCCC1)O[C@@H]2C | x | 0.5 | -15.1 | x | 0.6 | x | x | x
O=C(Nc1ccccc1N1CCN(C(=O)c2ccc(Cl)cc2)CC1)c1cccc(F)c1 | 97.8 | -5.6 | -7.9 | 0.0 | 11.8* | -0.8 | -1.1 | -1.3
COc1ccc(CNS(=O)(=O)CC2NCc3ccc(C)cc32)cc1 (stereo not given) | x | -12.8 | 7.9 | x | -7.8 | x | x | x
CCOC(=O)c1cc(=O)c2c([N+](=O)[O-])ccc(OC)c2o1 | 104.7 | 4.8 | 0.8 | -0.5 | 9.6* | -1.0 | -5.3 | -3.1
CCn1c(O)c(N=NC(=O)c2ccc(CSc3nncn3C)cc2)c2ccccc21 | 104.8 | 9.1 | 4.3 | 1.7 | 11.2* | 10.3 | -2.4 | 1.5
CCN(C(=O)CCc1cn(CC)c2ccccc12)c1ccc(Oc2cccnc2)cc1 | x | -3.9 | -21.2 | x | 3.3 | x | x | x
O=C(NCc1ccccc1)c1cc(C2CCCCN2C(=O)c2ccc3c(c2)CCO3)on1 (stereo not given) | x | -2.5 | 5.6 | x | 11.5* | x | -2.6 | -143.6
O=C(CCn1c(=S)oc2ccccc21)Nc1cccc(O)c1 | 93.4 | 11.6* | -3.9 | -0.6 | 7.9 | -0.1 | -4.4 | -4.7
CCOc1cc(CNCCc2ccccc2)ccc1OCC(=O)NC(C)(C)C | 98.9 | -9.3 | -14.5 | -0.9 | 9.9* | 0.3 | -1.2 | 3.2
O=S1(=O)c2ccc(Br)cc2OC[C@@H](c2ccccc2)N1Cc1cn(CCC2OCCCO2)nn1 | x | -0.5 | 5.5 | x | -3.5 | x | x | x
Cc1ccccc1NC1=C/C(=N\S(=O)(=O)c2ccc(C(=O)O)cc2)c2ccccc2C1=O | 122.8 | 8.6 | -3.8 | -14.1 | 24.7* | 21.7 | 19.8* | 4.0
C/C(=N/NC(=O)c1cc(-c2cccc([N+](=O)[O-])c2)n[nH]1)c1cccc(O)c1 | 99.8 | 7.5 | 0.3 | -0.2 | 14.1* | 15.2 | -2.4 | -2.4
SMILES | Yeast superoxide | PLCb3 inh | sPLA2-III inh | HIF activator | PLCg1 inh | AHR act | PLCg1 ctr | PLCbeta3 conf
CC(C)C[C@@H](CCCc1ccccc1)CCC(=O)N(c1ccccc1)c1ccccc1 | x | 1.6 | 4.9 | x | -1.6 | x | x | x
CCC(C)N1CC23C=CC(O2)C(C(=O)OCc2ccccc2)C3C1=O (stereo not given) | 101.9 | 13.8* | 8.8 | -0.2 | 4.2 | 0.8 | -4.4 | -0.9
C#CCOCCOCCOCCNc1nc(N2CCN(C(=O)[C@H](CCCN=C(N)N)n3cc(C(N)[C@@H](C)CC)nn3)CC2)nc(N2CCN(C(=O)[C@H](CC(N)=O)n3cc([C@@H](N)C(C)C)nn3)CC2)n1 (stereo not given in full) | 102.1 | 14.0* | 7.5 | x | 4.2 | 0.8 | -1.3 | -2.4
CCOCCn1c(C(C)O)nc2ccccc21 (stereo not given) | 106.0 | 4.1 | 4.1 | 0.1 | 10.4* | 0.2 | -6.2 | -0.1
NC(=O)c1nn(CC(=O)Nc2cccc(S(=O)(=O)N3CCCC3)c2)c(=O)c2ccccc12 | 116.0 | -8.4 | 2.5 | x | 3.4 | 0.5 | x | x
O=C(NC1CCCC1)C1(C(=O)C2CC2)CC(c2ccccc2C(F)(F)F)=NO1 (stereo not given) | x | 0.2 | 11.9 | x | 6.5 | x | x | x
COC(=O)[C@]12C=CCN1[C@@H](c1ccc(OC)c(OC)c1)c1c(c3ccccc3n1S(=O)(=O)c1ccc(C)cc1)C2 | x | -30.5 | 1.8 | x | -23.1 | x | x | x
O=C(Nc1ccc(F)cc1F)Nc1sccc1-c1nc2ccccc2s1 | 95.3 | i | 0.4 | 0.4 | -367.9 | 28.9 | x | x
CC12CCC(C(=O)Nc3ccccc3N3CCOCC3)(CC1=O)C2(C)C (stereo not given) | 99.7 | 8.0 | 0.7 | 0.3 | 9.5* | -1.2 | -3.7 | -0.9
O=C(CSc1nnc(Cc2ccccc2)n1-c1cccc(Cl)c1)NNC(=O)Cc1ccccc1 | 91.7 | 9.3 | -13.6 | 0.2 | 10.2* | 1.4 | -9.4 | -4.2
c1cnc(SCC2CCCCC2)c(-c2nc3ccccc3[nH]2)c1 | x | -4.0 | -4.7 | x | -4.8 | x | x | x
CCOc1cc(CNCCO)c(Cl)cc1OCC(=O)NCCc1ccccc1 | 97.4 | 11.6* | 6.7 | 0.1 | 3.8 | 3.2 | -5.8 | -1.7
O=S(=O)(N/N=C/c1cccnc1)c1ccc(Cl)c(Cl)c1 | 83.7 | -3.7 | 4.2 | 0.6 | 8.7 | 1.9 | x | x
CC(NC(=O)CCn1nc(-c2ccc(Cl)cc2)ccc1=O)c1ccccc1 (stereo not given) | 100.1 | 4.6 | 10.6 | -0.1 | 10.2* | 0.2 | -6.3 | -3.0
O=C(O[C@H]1CC[C@@]23CCCN2C(=O)CCC[C@H]3C1)N1CCCC1 | x | 1.4 | -0.3 | x | 0.5 | x | x | x
c1ccc(N2CCN(c3nc4ccccc4n4cnnc34)CC2)cc1 | 93.4 | -24.8 | 7.7 | 0.4 | -14.2 | 39.1 | x | x
Cc1ccccc1CS(=O)(=O)Cc1ccc(C(=O)Nc2ccc(F)cc2)o1 | x | 2.4 | -7.3 | x | 5.7 | x | x | x
Cc1ccc(Cc2c(-c3cccc(Br)c3)nc3c(C)cc(Br)cn23)cc1 | x | -10.5 | -7.7 | x | -6.0 | x | x | x
